This passage reports binding signal results from PMC7862700, “An all-to-all approach to the identification of sequence-specific readers for epigenetic DNA modifications on cytosine”.

Assay in all cases: DAPPL (digital affinity profiling via proximity ligation, sequencing); 10 mM Tris-HCl pH 7.5, 50 mM NaCl, 1 mM DTT, 4% glycerol, room temperature, 30 min; GST-TFs on glutathione beads, 16-mer random dsDNA library, 0.1% formaldehyde crosslink after washing; high values mean tight binding
The target in one experiment is T1, FEV (Homo sapiens, UniProt Q99581 1-238).
T1 sequence: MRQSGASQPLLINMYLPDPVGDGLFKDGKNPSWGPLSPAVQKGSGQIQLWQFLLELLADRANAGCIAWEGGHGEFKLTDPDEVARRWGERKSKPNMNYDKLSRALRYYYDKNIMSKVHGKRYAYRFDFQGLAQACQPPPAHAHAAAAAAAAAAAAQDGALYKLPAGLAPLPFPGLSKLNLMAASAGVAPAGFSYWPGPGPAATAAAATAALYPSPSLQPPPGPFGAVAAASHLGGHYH
The conditions noted are these: protein: recombinant; tags: N-terminal GST; dsDNA, one strand shown. In outline: (§1)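 In yeast, human transcription factors were expressed with a GST fusion, then pulled down on glutathione beads and given DNA barcodes. Pooled with a tag-only sample, they were exposed to 200 nmole of a 16-mer random double-stranded DNA library (Tris/NaCl/DTT/glycerol buffer, room temperature, 30 min), washed, crosslinked with 0.1% formaldehyde, proximity-ligated using BsaI/T4 ligase for 1 h at 37 °C, PCR-amplified and read on an Illumina NextSeq500. Each hexamer's frequency of reads for a factor, divided by the matching frequency for the tag-only sample, gives the binding signal.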

The next experiment concerns the target ETV5 (Homo sapiens, UniProt P41161 1-510). The note with it: protein: recombinant; tags: N-terminal GST; dsDNA, one strand shown. In outline: as §1
A further experiment addresses HSF1 (Homo sapiens, UniProt Q00613 1-529). The conditions noted are these: protein: recombinant; tags: N-terminal GST; chain copies: 3; dsDNA, one strand shown. In outline: as §1
The next experiment addresses T2, SPIC (Homo sapiens, UniProt Q8N5J4 1-248).
T2 sequence: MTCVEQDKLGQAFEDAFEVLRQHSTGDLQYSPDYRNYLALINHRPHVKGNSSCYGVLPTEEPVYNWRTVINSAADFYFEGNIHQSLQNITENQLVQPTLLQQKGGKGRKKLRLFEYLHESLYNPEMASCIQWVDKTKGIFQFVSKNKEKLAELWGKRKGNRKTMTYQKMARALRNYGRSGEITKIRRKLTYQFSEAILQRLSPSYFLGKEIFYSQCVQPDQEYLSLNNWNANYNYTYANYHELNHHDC
The note with it: protein: recombinant; tags: N-terminal GST; dsDNA, one strand shown. Summed up: as §1

Another experiment concerns the target ELF4 (Homo sapiens, UniProt Q99607 1-663). The note with it: protein: recombinant; tags: N-terminal GST; dsDNA, one strand shown. Summed up: as §1
A further experiment has as its target T3, ELK4 (Homo sapiens, UniProt P28324-2 1-405).
T3 sequence: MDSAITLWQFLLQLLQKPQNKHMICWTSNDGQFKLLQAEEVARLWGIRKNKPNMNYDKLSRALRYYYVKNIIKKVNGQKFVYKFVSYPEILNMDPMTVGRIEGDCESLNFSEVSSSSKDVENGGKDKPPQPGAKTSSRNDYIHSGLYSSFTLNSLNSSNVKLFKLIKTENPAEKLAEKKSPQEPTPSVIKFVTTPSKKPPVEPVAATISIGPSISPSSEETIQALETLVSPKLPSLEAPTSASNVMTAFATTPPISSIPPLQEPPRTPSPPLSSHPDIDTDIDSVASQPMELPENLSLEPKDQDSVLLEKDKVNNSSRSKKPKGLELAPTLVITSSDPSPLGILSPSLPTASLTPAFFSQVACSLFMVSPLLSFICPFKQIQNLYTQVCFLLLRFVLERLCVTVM
The conditions noted are these: protein: recombinant; tags: N-terminal GST; dsDNA, one strand shown. In outline: as §1

Another experiment has as its target T4, ETV2 (Homo sapiens, UniProt O00321 1-342).
T4 sequence: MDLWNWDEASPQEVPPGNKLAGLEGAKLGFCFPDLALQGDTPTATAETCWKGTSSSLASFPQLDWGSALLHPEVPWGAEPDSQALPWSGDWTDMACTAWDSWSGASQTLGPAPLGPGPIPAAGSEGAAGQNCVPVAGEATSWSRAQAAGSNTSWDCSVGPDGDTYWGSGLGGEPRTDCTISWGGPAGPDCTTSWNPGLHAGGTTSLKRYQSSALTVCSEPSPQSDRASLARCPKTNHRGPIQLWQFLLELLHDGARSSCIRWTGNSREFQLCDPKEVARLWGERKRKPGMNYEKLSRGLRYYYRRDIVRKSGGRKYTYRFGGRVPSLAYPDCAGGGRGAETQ
The note with it: protein: recombinant; tags: N-terminal GST; dsDNA, one strand shown. Summed up: as §1

In another experiment the target is T5, ELF3 (Homo sapiens, UniProt P78545 1-371).
T5 sequence: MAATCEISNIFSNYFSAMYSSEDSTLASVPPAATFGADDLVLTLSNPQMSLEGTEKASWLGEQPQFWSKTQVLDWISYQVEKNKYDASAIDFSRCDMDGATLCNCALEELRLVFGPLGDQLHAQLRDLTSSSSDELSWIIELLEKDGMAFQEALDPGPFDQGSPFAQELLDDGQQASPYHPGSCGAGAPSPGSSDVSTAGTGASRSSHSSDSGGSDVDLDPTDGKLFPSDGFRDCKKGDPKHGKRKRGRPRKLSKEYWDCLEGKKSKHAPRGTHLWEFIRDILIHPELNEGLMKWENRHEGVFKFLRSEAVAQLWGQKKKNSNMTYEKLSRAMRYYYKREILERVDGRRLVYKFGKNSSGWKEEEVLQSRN
The conditions noted are these: protein: recombinant; tags: N-terminal GST; dsDNA, one strand shown. Summed up: as §1

A further experiment deals with CRX (Homo sapiens, UniProt O43186 1-299). The conditions noted are these: protein: recombinant; tags: N-terminal GST; dsDNA, one strand shown. In outline: as §1
Chain of CRX (O43186 whole entry): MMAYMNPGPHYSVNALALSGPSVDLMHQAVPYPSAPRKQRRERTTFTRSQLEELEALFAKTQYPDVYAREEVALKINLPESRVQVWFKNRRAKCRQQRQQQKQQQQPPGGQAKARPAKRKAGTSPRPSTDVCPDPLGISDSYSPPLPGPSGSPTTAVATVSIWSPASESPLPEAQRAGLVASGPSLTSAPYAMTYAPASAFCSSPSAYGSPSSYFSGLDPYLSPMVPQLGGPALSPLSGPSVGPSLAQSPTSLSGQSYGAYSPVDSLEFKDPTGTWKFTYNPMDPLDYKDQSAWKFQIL
A further experiment deals with ETV1 (Homo sapiens, UniProt P50549 1-477). The note with it: protein: recombinant; tags: N-terminal GST; dsDNA, one strand shown. Summed up: as §1
Chain of ETV1 (P50549 whole entry): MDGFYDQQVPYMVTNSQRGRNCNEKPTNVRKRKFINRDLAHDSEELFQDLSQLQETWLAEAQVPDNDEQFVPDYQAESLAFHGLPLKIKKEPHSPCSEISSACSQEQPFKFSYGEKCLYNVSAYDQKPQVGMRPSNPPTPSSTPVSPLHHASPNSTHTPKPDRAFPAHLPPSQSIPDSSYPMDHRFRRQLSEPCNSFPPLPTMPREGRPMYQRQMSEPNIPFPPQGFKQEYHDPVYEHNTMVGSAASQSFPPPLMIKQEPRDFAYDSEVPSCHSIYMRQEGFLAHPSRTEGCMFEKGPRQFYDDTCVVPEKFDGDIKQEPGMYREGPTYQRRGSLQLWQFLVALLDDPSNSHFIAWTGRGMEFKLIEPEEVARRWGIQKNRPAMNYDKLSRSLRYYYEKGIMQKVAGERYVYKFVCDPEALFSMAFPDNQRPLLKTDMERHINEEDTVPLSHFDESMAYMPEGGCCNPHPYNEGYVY
A further experiment has as its target T6, ERF (Homo sapiens, UniProt P50548 1-548).
T6 sequence: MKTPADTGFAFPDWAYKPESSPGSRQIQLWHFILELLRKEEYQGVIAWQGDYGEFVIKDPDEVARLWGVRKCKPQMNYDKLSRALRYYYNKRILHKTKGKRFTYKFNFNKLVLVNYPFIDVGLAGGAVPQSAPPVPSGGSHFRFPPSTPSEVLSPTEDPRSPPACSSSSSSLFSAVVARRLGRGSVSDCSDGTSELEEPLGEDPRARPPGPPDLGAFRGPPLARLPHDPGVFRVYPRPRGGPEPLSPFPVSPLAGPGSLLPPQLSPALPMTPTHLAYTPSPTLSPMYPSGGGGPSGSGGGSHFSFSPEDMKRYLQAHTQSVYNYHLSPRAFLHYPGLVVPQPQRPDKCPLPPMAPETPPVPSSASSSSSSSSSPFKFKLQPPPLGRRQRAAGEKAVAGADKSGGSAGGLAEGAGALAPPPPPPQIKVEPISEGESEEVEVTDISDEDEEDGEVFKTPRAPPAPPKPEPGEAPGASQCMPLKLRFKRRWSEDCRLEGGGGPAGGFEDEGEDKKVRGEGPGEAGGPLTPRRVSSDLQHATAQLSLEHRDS
The conditions noted are these: protein: recombinant; tags: N-terminal GST; dsDNA, one strand shown. Summed up: as §1

The next experiment addresses T7, ETV3L (Homo sapiens, UniProt Q6ZN32 1-361).
T7 sequence: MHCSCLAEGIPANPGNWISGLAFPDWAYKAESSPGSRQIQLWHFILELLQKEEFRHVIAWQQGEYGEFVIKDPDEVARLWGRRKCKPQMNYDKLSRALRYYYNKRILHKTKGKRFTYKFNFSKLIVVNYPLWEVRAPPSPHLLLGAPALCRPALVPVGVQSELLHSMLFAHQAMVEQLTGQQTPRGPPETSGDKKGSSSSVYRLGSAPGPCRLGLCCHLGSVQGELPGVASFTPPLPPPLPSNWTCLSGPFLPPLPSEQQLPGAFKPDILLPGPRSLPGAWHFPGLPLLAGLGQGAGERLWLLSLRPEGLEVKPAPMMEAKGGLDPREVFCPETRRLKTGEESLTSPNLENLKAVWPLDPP
The note with it: protein: recombinant; tags: N-terminal GST; dsDNA, one strand shown. Summed up:
as §1

The target of a further experiment is T8, ETS2 (Homo sapiens, UniProt P15036 1-469).
T8 sequence: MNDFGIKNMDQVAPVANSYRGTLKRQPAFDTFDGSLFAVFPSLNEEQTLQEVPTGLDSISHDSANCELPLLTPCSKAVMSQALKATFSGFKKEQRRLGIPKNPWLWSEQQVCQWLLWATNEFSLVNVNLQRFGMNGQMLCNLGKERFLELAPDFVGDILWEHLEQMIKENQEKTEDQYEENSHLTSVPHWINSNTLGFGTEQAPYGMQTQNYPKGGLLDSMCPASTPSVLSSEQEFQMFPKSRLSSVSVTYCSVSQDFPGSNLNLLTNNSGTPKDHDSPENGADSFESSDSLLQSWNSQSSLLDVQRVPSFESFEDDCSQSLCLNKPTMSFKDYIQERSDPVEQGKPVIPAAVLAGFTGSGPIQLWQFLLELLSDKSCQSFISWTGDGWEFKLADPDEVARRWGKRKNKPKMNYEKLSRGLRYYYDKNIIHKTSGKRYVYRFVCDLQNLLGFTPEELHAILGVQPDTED
The conditions noted are these: protein: recombinant; tags: N-terminal GST; dsDNA, one strand shown. In outline: as §1

A further experiment concerns the target T9, SPDEF (Homo sapiens, UniProt O95238 1-335).
T9 sequence: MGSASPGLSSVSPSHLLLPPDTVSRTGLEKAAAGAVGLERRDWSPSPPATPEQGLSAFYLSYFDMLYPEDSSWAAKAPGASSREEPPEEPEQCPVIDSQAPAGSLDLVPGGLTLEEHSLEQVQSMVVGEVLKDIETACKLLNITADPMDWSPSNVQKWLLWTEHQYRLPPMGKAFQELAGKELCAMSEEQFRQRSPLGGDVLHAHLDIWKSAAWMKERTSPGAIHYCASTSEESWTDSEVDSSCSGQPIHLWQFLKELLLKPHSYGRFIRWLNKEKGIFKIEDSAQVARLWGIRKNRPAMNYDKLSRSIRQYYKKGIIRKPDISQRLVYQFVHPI
The conditions noted are these: protein: recombinant; tags: N-terminal GST; dsDNA, one strand shown. Summed up:
as §1

The target of the next experiment is T10, ETV7 (Homo sapiens, UniProt Q9Y603 1-341).
T10 sequence: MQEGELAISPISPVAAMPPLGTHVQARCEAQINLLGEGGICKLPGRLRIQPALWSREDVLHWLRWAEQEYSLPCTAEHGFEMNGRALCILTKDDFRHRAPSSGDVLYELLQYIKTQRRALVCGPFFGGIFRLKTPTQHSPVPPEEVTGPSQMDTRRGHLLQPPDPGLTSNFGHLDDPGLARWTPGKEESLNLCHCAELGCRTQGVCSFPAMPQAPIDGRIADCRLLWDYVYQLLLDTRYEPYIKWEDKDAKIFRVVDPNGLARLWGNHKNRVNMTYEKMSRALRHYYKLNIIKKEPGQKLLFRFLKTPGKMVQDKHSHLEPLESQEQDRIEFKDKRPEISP
The conditions noted are these: protein: recombinant; tags: N-terminal GST; dsDNA, one strand shown. Summed up:
as §1

A further experiment has as its target T11, ELF5 (Homo sapiens, UniProt Q9UKW6-2 1-255).
T11 sequence: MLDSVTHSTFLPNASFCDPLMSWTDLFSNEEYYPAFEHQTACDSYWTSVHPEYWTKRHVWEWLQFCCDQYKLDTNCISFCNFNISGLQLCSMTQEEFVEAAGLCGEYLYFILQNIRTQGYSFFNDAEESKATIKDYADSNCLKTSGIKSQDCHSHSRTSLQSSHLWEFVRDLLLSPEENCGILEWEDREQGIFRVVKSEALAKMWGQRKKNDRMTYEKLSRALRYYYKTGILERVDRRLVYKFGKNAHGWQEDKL
The conditions noted are these: protein: recombinant; tags: N-terminal GST; dsDNA, one strand shown. In outline:
as §1

A further experiment has as its target T12, ETV3 (Homo sapiens, UniProt P41162-2 1-143).
T12 sequence: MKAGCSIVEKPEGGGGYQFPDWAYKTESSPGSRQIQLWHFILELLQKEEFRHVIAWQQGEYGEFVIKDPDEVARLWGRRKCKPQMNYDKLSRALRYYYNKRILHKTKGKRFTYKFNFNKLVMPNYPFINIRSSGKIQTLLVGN
The conditions noted are these: protein: recombinant; tags: N-terminal GST; dsDNA, one strand shown. In outline: as §1

A further experiment addresses ETV6 (Homo sapiens, UniProt P41212 1-452). The conditions noted are these: protein: recombinant; tags: N-terminal GST; dsDNA, one strand shown. Summed up: as §1

Chain of HSF1 (Q00613 whole entry): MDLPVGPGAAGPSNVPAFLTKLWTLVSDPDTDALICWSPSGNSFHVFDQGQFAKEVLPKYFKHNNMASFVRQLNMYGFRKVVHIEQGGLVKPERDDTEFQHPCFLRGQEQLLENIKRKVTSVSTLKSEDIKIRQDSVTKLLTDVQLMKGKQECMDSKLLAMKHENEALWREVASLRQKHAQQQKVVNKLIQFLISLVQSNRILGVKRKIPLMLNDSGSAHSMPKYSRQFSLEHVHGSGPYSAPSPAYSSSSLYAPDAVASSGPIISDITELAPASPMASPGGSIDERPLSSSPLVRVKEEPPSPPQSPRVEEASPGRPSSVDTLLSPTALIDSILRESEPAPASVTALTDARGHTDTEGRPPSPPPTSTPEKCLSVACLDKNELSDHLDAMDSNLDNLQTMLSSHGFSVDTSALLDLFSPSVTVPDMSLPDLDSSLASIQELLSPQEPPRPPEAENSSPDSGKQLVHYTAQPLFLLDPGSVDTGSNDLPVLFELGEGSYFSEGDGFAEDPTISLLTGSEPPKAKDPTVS
Chain of ELF4 (Q99607 whole entry): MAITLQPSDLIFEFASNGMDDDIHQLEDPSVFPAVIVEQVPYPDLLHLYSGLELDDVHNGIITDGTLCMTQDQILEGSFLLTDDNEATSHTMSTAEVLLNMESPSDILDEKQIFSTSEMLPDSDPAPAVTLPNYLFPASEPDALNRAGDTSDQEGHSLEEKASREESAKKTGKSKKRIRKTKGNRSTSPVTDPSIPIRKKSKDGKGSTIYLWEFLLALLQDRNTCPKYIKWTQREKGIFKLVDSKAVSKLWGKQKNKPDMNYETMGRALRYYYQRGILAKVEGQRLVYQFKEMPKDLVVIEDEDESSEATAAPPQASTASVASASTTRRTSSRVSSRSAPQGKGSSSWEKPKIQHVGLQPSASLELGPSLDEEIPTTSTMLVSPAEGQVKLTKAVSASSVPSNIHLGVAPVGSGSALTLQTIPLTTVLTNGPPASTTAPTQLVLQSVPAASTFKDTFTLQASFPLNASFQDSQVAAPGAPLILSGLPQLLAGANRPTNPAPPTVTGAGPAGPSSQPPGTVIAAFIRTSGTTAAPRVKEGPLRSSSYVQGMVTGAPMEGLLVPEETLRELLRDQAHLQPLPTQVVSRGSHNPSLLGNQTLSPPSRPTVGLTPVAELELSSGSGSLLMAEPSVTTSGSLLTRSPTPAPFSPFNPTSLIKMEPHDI
Chain of ETV5 (P41161 whole entry): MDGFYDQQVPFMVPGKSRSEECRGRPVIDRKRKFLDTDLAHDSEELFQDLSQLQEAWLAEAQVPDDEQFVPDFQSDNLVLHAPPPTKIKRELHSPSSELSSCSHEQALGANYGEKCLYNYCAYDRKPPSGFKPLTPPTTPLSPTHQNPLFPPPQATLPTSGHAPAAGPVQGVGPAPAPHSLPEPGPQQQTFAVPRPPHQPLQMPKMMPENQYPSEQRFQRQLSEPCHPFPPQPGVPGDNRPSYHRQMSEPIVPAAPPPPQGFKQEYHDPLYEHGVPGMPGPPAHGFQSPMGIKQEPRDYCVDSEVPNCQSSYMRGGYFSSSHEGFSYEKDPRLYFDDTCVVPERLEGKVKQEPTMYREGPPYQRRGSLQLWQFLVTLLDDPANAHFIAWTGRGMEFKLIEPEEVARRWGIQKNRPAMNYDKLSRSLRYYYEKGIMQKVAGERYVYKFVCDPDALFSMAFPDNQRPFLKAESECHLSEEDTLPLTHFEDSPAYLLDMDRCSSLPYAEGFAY
Chain of ETV6 (P41212 whole entry): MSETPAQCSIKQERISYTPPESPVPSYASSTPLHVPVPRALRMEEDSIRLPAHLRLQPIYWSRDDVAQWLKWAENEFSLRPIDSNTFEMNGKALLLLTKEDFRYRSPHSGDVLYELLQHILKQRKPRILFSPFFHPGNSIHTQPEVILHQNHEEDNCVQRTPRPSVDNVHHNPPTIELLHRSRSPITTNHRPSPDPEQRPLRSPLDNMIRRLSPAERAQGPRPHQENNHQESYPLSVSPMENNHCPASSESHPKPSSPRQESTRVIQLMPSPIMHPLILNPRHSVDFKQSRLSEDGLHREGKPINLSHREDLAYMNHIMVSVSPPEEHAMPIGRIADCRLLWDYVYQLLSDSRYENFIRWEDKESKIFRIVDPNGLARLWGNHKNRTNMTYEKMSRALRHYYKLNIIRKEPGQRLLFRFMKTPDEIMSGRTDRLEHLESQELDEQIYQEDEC

ATAGAT: the binding signal with FEV was 1.15 fold enrichment (6-mer frequency, TF over GST control); with ETV5, 1.11 fold enrichment (6-mer frequency, TF over GST control); with HSF1, 1.42 fold enrichment (6-mer frequency, TF over GST control); in the experiment with SPIC, 1.2 fold enrichment (6-mer frequency, TF over GST control); with ELF4 it was 1.17 fold enrichment (6-mer frequency, TF over GST control); in the experiment with ELK4, 1.13 fold enrichment (6-mer frequency, TF over GST control). Also, the binding signal in the experiment with ETV2 is 1.19 fold enrichment (6-mer frequency, TF over GST control); in the experiment with ELF3, 1.13 fold enrichment (6-mer frequency, TF over GST control); with CRX, 1.49 fold enrichment (6-mer frequency, TF over GST control); with ETV1 it was 1.19 fold enrichment (6-mer frequency, TF over GST control); with ERF, 1.2 fold enrichment (6-mer frequency, TF over GST control); with ETV3L, 1.25 fold enrichment (6-mer frequency, TF over GST control). The binding signal is 1.12 fold enrichment (6-mer frequency, TF over GST control) with ETS2; 1.27 fold enrichment (6-mer frequency, TF over GST control) with SPDEF; 1.17 fold enrichment (6-mer frequency, TF over GST control) with ETV7; 1.18 fold enrichment (6-mer frequency, TF over GST control) in the experiment with ELF5; 1.01 fold enrichment (6-mer frequency, TF over GST control) with ETV3; 1.15 fold enrichment (6-mer frequency, TF over GST control) in the experiment with ETV6.
